Rows were chosen to be rich in hits. Some 1.1% of all compounds tested hit in one or more screens of this group.
BJeLR lethal = BJeLR cell viability loss; BJeLR (HRASV12) viability, CellTiter-Glo ATP luminescence, 48 h; hit rate 0.17% among 300,000; AID 1554; inhibition, % (test concentration not listed); in the data active means inhibition above about 50%; inconclusive means no clear call, values can overlap the other calls
PfHsp40 yeast = compounds rescuing yeast from Plasmodium falciparum HSP40 toxicity. hit rate 0.68% among 340,000. S. cerevisiae expressing PfHsp40, growth rescue, ATP luminescence. growth rescue, % at 12.5 µM; in the data active means growth rescue above about 28%, passing the limit was not always enough; inconclusive means no clear call, values can overlap the other calls;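 further: yeast W303a lacking pdr1 and pdr3 grown in galactose medium; growth measured after three days at 30 °C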
Yp Topo-I inh = inhibitors of Yersinia pestis topoisomerase I; AID 504884; Y. pestis Topo-I cleavage product accumulation, plate reader; activity, % at 10 µM; hit rate 0.064% among 360,000; in the data active means activity above about 50%, passing the limit was not always enough; inconclusive means no clear call, values can overlap the other calls
BioA inh-1 = blocks M. tuberculosis BioA enzyme activity | hit rate 0.096% among 360,000 | purified M. tuberculosis BioA enzyme, plate reader | inhibition, % at 9.99 µM; in the data active means inhibition above about 40%; inconclusive means no clear call, values can overlap the other calls
SARS 3CLpro inh = SARS-CoV 3CLpro protease inhibition. P0C6X7. hit rate 0.14% among 290,000. recombinant SARS-CoV 3CLpro, quenched FRET peptide cleavage. inhibition, % at 6 µM; in the data active means inhibition above about 12%
MazEF act = MazEF (E. coli) toxin RNase activation | AID 504720 | FAM/BHQ RNA-DNA oligo cleavage fluorescence, 5 h | activation, % at 20 µM | hit rate 0.32% among 350,000; in the data active means activation above about 50%
Target sequence (P0AE70 whole entry, looked up): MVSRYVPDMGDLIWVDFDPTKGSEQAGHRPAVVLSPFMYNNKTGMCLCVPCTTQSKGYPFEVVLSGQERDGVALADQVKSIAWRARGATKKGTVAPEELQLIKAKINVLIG
BioA inh-2 = inhibitors of Mycobacterium tuberculosis BioA enzyme | shares compounds with BioA inh-1 | AID 651679 | 310 tested, under 10 active | max activity, % | purified BioA enzyme, plate reader, dose response;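 further: top concentration of the dilution series was 10 µM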
HepG2 cytotox = HepG2 viability loss | shares compounds with BioA inh-1 | HepG2 cytotoxicity, plate reader | max activity, % | 310 tested, under 10 active | AID 651898
NIH3T3 tox 5 = NIH3T3 viability loss; AID 651900; 310 tested, under 10 active; shares compounds with BioA inh-1; NIH3T3 cytotoxicity, plate reader; activity change, negative = cytotoxicity, % at 26 µM
* = called active by the depositor; i = inactive; ? = inconclusive; / = no result shown; [ ] = dose if it differs, or a comment. Unless noted, how the calls were made is not given here.

SMILES	BJeLR lethal	PfHsp40 yeast	Yp Topo-I inh	BioA inh-1	SARS 3CLpro inh	MazEF act	BioA inh-2	HepG2 cytotox	NIH3T3 tox 5
CCNC(=O)[C@H]1[C@H](CO)[C@H]2Cn3c(ccc(-c4ccccc4)c3=O)[C@H]2N1C(=O)Cc1cccnc1	/	/	/	40*	/	/	-2	i	10
O=c1c(C(c2ccc(Cl)cc2)c2c(O)nc3n(c2=O)CCS3)c(O)nc2n1CCS2	0	0	10	/	5	-10	/	/	/
CN(C)C(=O)C[C@@H]1C[C@@H]2c3cc(NC(=O)c4cccnc4)ccc3O[C@@H]2[C@@H](CO)O1	/	/	/	48*	/	/	-8	i	-1
Cc1cccc(-n2c(SCC(=O)N(C)C3CCS(=O)(=O)C3)nc3ccccc3c2=O)c1C (stereo not drawn)	-1	1	10	47*	/	-4	3	17	4
COc1cccc(S(=O)(=O)N[C@H]2CC[C@H](CCn3cc(-c4ccccn4)nn3)O[C@H]2CO)c1	/	/	/	0	/	/	/	/	/
Cc1ccc(NC(=O)c2cc(N3C(=O)CCC3=O)ccc2N2CCOCC2)cc1	-10	0	-6	/	0	5	/	/	/
COc1cccc(S(=O)(=O)Nc2ccc3c(c2)[C@@H]2C[C@H](CC(=O)NCCc4ccccc4)O[C@@H](CO)[C@@H]2O3)c1	/	/	/	3	/	/	/	/	/
C[C@@H]1CN([C@H](C)CO)C(=O)c2cc(C#Cc3cccnc3)cnc2O[C@H]1CN(C)S(C)(=O)=O	/	/	/	84*	/	/	-2	i	-2
CCOC(=O)c1c(C)[n+](-c2ccc(C)cc2)c(CC)c2cc(OC)c(OC)cc12	-3	0	2	77*	-4	5	-9	13	-3
COc1ccc(C(=O)C2CCCN(C(=O)c3ccc(C(C)=O)s3)C2)c(C)c1 (stereo not drawn)	6	0	-3	64*	2	-6	-10	-7	-8
COC(=O)c1c(C(=O)OC)c(-c2cccc(F)c2)n2c1CS(=O)C2 (stereo not drawn)	1	-1	3	98*	5	5	-6	-11	8
C[C@@H]1CN([C@H](C)CO)C(=O)Cc2cc(NC(=O)Cn3cnnn3)ccc2O[C@H]1CN(C)Cc1ccc2c(c1)OCO2	/	/	/	63*	/	/	-7	i	7[23.5 µM]
CC(=O)N1CC[C@@H]2[C@@H](CO)N(C)c3ccc(-c4ccccc4)cc3[C@@H]21	/	/	/	42*	/	/	18	i	10
O=C(C[C@H]1C[C@@H]2c3cc(NC(=O)c4cccnc4)ccc3O[C@@H]2[C@@H](CO)O1)NCC(F)(F)F	/	/	/	44*	/	/	-5	i	0
Cc1c(C2(O)CCCCC2)[nH]c2cc(C(F)(F)F)ccc12	/	?	-8	-1	/	3	/	/	/
COC(=O)c1c(NC(C)=O)csc1C	3	-1	7	1	2	-14	/	/	/
CN1c2ccc(-c3ccccc3F)cc2[C@@H]2[C@@H](CCN2S(=O)(=O)c2ccccc2)[C@H]1CO	/	/	/	-1	/	/	/	/	/
CN1c2ccc(-c3cccc(C#N)c3)cc2[C@H]2[C@H](CCN2C(=O)CC2CC2)[C@H]1CO	/	/	/	65*	/	/	17	i	3[23.5 µM]
COc1ccc(S(=O)(=O)Nc2cccc3c2O[C@H](CN(C)CC2CC2)[C@@H](C)CN([C@@H](C)CO)C3=O)cc1	/	/	/	-4	/	/	/	/	/
CC(=O)c1ccc(N2CCN(S(=O)(=O)c3c(C(=O)N4CCCC4)c(C)n(C)c3C)CC2)cc1	2	-2	9	42*	-1	7	-3	-5	13
O=C(C[C@H]1CC[C@H]2[C@@H](COC[C@@H](O)CN2C(=O)Nc2cccc(Cl)c2)O1)NCCCN1CCOCC1	/	/	/	-2	/	/	/	/	/
Nc1cc(C(=O)O)ccc1Nc1ccccc1	-6	-1	16	75*	0	7	-9	-7	-6
O=C(Nc1ccc2snnc2c1)N1CCOCC1	-15	-1	0	65*	-7	1	-5	15	1

Assay outcomes as filed in PubChem.
